Results on eight molecules are retold here after the supplement of paper PMC11624193, “Coupling cellular drug-target engagement to downstream pharmacology with CeTEAM” (Nature Communications, 2024).

Structures are written as SMILES. Where “and” joins values, the source holds several entries; their conditions need not be identical. Equal values may be shown once.

For this assay, the target named is PARP1 L713F-nLuc biosensor (HCT116) (UniProt P09874). The experiment in a line: PARP1 L713F-nLuc/akaLuc ratio relative to DMSO control (biosensor stabilization) (fold change); higher = more PARP1 biosensor stabilization (target engagement / stabilizer), active = hit call of the paper. The settings on record: stock concentration (mM; final µM = stock mM x 1): 10; 24 h.
Chain of PARP1 L713F-nLuc biosensor (HCT116) (P09874 whole entry L713F, looked up): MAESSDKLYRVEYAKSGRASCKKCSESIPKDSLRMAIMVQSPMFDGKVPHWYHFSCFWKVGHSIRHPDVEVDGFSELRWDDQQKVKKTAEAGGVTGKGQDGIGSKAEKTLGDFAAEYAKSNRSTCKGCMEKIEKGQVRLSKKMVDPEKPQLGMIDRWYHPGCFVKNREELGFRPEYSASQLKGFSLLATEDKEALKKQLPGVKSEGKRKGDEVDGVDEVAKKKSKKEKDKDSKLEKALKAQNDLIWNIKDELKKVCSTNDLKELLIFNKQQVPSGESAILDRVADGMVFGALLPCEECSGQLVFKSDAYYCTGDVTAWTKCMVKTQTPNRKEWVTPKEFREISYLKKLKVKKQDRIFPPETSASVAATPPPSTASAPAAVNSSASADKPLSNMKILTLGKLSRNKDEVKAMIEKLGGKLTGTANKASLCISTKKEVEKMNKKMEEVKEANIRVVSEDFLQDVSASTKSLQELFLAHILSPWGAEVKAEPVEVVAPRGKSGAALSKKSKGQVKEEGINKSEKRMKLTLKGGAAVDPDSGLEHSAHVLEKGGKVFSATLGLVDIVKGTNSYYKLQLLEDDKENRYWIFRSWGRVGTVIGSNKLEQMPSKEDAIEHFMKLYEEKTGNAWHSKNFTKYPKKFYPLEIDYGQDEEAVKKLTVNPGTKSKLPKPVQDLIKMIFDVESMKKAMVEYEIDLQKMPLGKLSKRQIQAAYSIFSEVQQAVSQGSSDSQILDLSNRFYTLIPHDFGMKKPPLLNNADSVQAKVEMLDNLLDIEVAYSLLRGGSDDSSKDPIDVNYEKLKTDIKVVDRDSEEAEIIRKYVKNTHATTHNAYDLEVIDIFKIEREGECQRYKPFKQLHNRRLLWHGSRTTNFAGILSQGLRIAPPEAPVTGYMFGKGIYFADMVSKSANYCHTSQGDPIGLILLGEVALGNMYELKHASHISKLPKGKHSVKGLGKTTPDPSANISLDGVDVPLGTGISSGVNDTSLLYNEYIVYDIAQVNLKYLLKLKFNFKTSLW
On to `O=c1[nH]cc(F)c(=O)[nH]1` [Fluorouracil (5-Fluoracil, 5-FU)], for which the “PARP1 L713F-nLuc/akaLuc ratio” value is 0.702 (inactive).
Turning to `C=CC[C@@H]1/C=C(\C)C[C@H](C)C[C@H](OC)[C@H]2O[C@@](O)(C(=O)C(=O)N3CCCC[C@H]3C(=O)O[C@H](/C(C)=C/[C@@H]3CC[C@@H](O)[C@H](OC)C3)[C@H](C)[C@@H](O)CC1=O)[C@H](C)C[C@@H]2OC` [Tacrolimus (FK506)], the “PARP1 L713F-nLuc/akaLuc ratio” value is 0.7 (inactive).
For the molecule `CCN1CCN(Cc2ccc(Nc3ncc(F)c(-c4cc(F)c5nc(C)n(C(C)C)c5c4)n3)nc2)CC1` [Abemaciclib], the “PARP1 L713F-nLuc/akaLuc ratio” value was 0.621 (inactive).
Take `Clc1cc2c(NC3CCCC3)nnc(-c3ccncc3)c2cc1Cl`: the “PARP1 L713F-nLuc/akaLuc ratio” value is 0.888 (inactive).
For the molecule `O=C1/C(=C/c2ccc(O)c(Br)c2)CN(Cc2ccccc2)C/C1=C\c1ccc(O)c(Br)c1`, the “PARP1 L713F-nLuc/akaLuc ratio” value is 0.985 (inactive).
With `O=C(O)c1ccc(CN2CCC(CN[C@@H]3C[C@H]3c3ccccc3)CC2)cc1`, the “PARP1 L713F-nLuc/akaLuc ratio” value is 0.815 (inactive) and 0.79 (inactive) and 0.987 (inactive).
`O=C(c1cc(Cc2n[nH]c(=O)c3ccccc23)ccc1F)N1CC(CNC2CC2)C1` [Venadaparib]: the “PARP1 L713F-nLuc/akaLuc ratio” value is 5.9 (active).
Take `O=C(Nc1cc(Cl)cc2c1[nH]c1cnccc12)c1cccnc1`: the “PARP1 L713F-nLuc/akaLuc ratio” value was 0.723 (inactive).
